The text below walks through data of PubChem BioAssay (NCATS).

The structures appear in SMILES notation. Values joined by “and” are separate entries in the source; they are usually repeats but may differ in a detail not shown here. Identical values can stand only once. Inconclusive results are not listed. Active and inactive are the calls of the source. Unless noted, the call rests on the fitted dose curve.

The nature of experiment [1]: Primary qHTS for Huh7 cytotoxicity: counterscreen for inhibitors of MERS-S pseudotyped particle cell entry (AID 1479147). Further: on the % scale 0 is the no-effect control and ±100 the full control effect. Conditions: outcome: dose series up to 57.1 µM unless noted.
A short description of experiment [2]: Primary qHTS for inhibitors of MERS-S pseudo-typed particle cell entry (AID 1479149). Further: nearly all actives have a fitted effect of over 60% in size. On activity change, negative = inhibition: on the % scale 0 is the no-effect control and ±100 the full control effect. The note with it: outcome: dose series up to 57.1 µM unless noted. Background: qHTS replaces the single test concentration by a dilution series.
The nature of experiment [3]: Primary qHTS for Vero E6 cytotoxicity: counterscreen for inhibitors of SARS-S pseudo-typed particle cell entry (AID 1479150). Conditions: outcome: dose series up to 57.1 µM unless noted.
The target in experiment [4] is Cytochrome P450 2D6 (Homo sapiens) (UniProt P10635). The experiment can be described thus: Cytochrome P450 family 2 subfamily D member 6 (CYP2D6) small molecule antagonists: luciferase biochemical (cell-free) qHTS assay (AID 1645840; active means well fitted curve in the direction sought with a large enough effect in the repeat runs; an effect the other way counts as inactive or inconclusive; further: nearly all actives have a fitted effect of over 55% in size; further: potency means the concentration at half of the fitted maximal effect; on activity change, negative = inhibition: on the % scale 0 is the no-effect control and ±100 the full control effect). Put shortly:
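P450-Glo CYP2D6 system: proluciferin substrate converted by enzyme to luciferin, read by luminescence proportional to activity. Enzyme-substrate mix with compound 10 min at room temperature, then NADPH regeneration 1 h before detection reagent.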

In experiment [5] the target is Cytochrome P450 2C9 (Homo sapiens) (UniProt P11712). As to the kind of experiment: Cytochrome P450 family 2 subfamily C member 9 (CYP2C9) small molecule antagonists: luciferase biochemical (cell-free) qHTS assay (AID 1645842; active means well fitted curve in the direction sought with a large enough effect in the repeat runs; an effect the other way counts as inactive or inconclusive; further: on the % scale 0 is the no-effect control and ±100 the full control effect; nearly all actives have a fitted effect of over 55% in size). Summed up:
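P450-Glo CYP2C9 system: proluciferin substrate with enzyme in mix containing 0.4% BSA, 10 min at room temperature, then NADPH regeneration solution added and incubated 1 h at 37C. Detection reagent stopped reaction; luminescence read after 20 min as RLU.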

Experiment [6] in a line: Cytotoxicity counterscreen for inhibitors of SARS-CoV-2 cell entry (AID 1645845). Further: nearly all actives have a fitted effect of over 50% in size. Conditions: outcome: dose series up to 57.1 µM unless noted. Summed up:
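Counterscreen run in the same HEK293-ACE2 line as the pseudotyped-particle entry assay, without particles. Viability after 48 h at 37 C was read as ATP luminescence, scaled between cell-containing and cell-free wells.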
For orientation: The purpose of a counterscreen is to sort out artefacts and off-target activity.

Experiment [7] can be described thus: Primary qHTS to identify inhibitors of SARS-CoV-2 cell entry (AID 1645846). Further: nearly all actives have a fitted effect of over 45% in size. The note with it: SARS-CoV-2 pseudovirus cell entry assay, luminescence. Put shortly:
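Using luciferase-reporting pseudoviruses carrying Wuhan-Hu-1 spike, the screen tracks entry into stably ACE2-expressing cells over 48 hr. Activity is expressed relative to spike particles versus particles lacking any fusion protein.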

Experiment [8] concerns the target Glutathione peroxidase 1 (Homo sapiens) (UniProt P07203). The experiment can be described thus: Primary qHTS Assay for Inhibitors of Recombinant Selenoprotein Glutathione Peroxidase 1 (GPX1) (AID 1845191; active means well fitted curve in the direction sought with a large enough effect; an effect the other way counts as inactive or inconclusive; further: nearly all actives have a fitted effect of over 65% in size). Put shortly:
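GR-coupled readout: NADPH consumption tracked by fluorescence, ex 340/em 450 nm, at t=0 and after 15 min at RT. Final mix 10 nM GPX1, 1 mM GSH, 0.5 mM CHP, 0.5 mM NADPH, 100 nM GR, 0.01% BSA, following 30 min enzyme–compound preincubation.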

The nature of experiment [9]: Confirmatory qHTS to identify inhibitors of SARS-CoV-2 cell entry (AID 1645844). Further: on the % scale 0 is the no-effect control and ±100 the full control effect; nearly all actives have a fitted effect of over 45% in size. Put shortly:
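HEK293-ACE2, overnight seeding; cpd 1 h, 37C/5% CO2; + SARS-CoV-2-S MLV PP (Wuhan-Hu-1, ΔC19); 48 h; Bright-Glo luminescence. Data normalised to S PP and bald PP wells.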

Experiment [10] can be described thus: VSVG counterscreen qHTS to identify inhibitors of SARS-CoV-2 cell entry (AID 1645847). Further: on the % scale 0 is the no-effect control and ±100 the full control effect; nearly all actives have a fitted effect of over 65% in size. Put shortly: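 Entry of VSV-G pseudotyped particles into human ACE2-expressing HEK293 cells was measured by luciferase luminescence 48 h after infection, with compound added 1 h beforehand.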
A short description of experiment [11]: qHTS Assay for Lipid Storage Modulators (AID 1519). On activity change, negative = inhibition: on the % scale 0 is the no-effect control and ±100 the full control effect. Conditions: Drosophila S3 cells, BODIPY lipid droplet/cell ratio, laser cytometry, cells loaded with oleic acid. Put shortly:
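Cells seeded at 5,000 per well were treated with compounds over a concentration series and loaded with oleic acid (400 uM, as added). Lipid droplet fluorescence (488 nm excitation, 500-530 nm channel) was read by laser-scanning cytometry and normalized to 20 uM Triacsin C.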

For experiment [12], the target named is Ubiquitin carboxyl-terminal hydrolase 1 (Homo sapiens) (UniProt O94782). As to the kind of experiment: Inhibitors of USP1/UAF1: Pilot qHTS (AID 504865; active means well fitted curve in the direction sought with a large enough effect; an effect the other way counts as inactive or inconclusive;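 further: rhodamine fluorescence freed from ubiquitin-rhodamine substrate followed over time; top concentration of the series differs between compounds; on the % scale 0 is the no-effect control and ±100 the full control effect; nearly all actives have a fitted effect of over 35% in size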). Summed up:
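Enzyme-free wells gave the negative control, while test wells held 1nM USP1/UAF1 preincubated with compound for 15 min at room temperature. Ub-Rho at 150nM final started the reaction, and fluorescence at 480/540 nm was recorded kinetically.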

For experiment [13], the target named is Bile acid receptor (Homo sapiens) (UniProt Q96RI1). The experiment can be described thus: qHTS assay for small molecule agonists of farnesoid X receptor signaling (AID 588527).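 Further: 0% = vehicle basal and 100% = reference agonist.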 Conditions: HEK293T FXR-UAS-bla, beta-lactamase ratio, 16 h; stronger effect = higher value. Put shortly: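 Quantitative HTS used FXR-UAS-bla HEK293T cells with 16 h compound incubation at 37 C. EC50 values came from concentration-response curves normalized to chenodeoxycholic acid.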
Chain of Bile acid receptor (Homo sapiens) (Q96RI1 whole entry, looked up): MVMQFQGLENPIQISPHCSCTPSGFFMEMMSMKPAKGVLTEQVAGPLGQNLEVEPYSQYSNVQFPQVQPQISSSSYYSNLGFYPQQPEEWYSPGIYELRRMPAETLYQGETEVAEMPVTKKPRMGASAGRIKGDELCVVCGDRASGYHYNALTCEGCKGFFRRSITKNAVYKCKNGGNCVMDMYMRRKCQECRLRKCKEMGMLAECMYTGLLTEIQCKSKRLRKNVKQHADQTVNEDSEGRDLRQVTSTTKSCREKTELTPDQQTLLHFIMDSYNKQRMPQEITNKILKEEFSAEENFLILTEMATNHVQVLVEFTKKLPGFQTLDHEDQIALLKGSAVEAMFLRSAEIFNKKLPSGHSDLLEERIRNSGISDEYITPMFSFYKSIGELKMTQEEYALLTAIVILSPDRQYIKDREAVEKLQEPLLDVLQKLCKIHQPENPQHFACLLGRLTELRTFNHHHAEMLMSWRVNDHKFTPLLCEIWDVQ

Experiment [14] addresses Peroxisome proliferator-activated receptor delta (Homo sapiens) (UniProt Q03181). The experiment can be described thus: qHTS assay for small molecule agonists of peroxisome proliferator-activated receptor delta signaling (AID 588534).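 Further: 0% = DMSO basal wells and 100% = positive control agonist at 10 µM.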 Summed up:
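Agonist-mode qHTS; reporter cells, 5 hrs 37 C pre-incubation; compound titration, 18 hrs 37 C; CCF4 dye, 2 hrs RT; fluorescence read. EC50/efficacy via Hill fit.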

Experiment [15] addresses Peroxisome proliferator-activated receptor gamma (Homo sapiens) (UniProt P37231). As to the kind of experiment: qHTS assay for small molecule agonists of peroxisome proliferator-activated receptor gamma signaling (AID 588536; active means well fitted curve in the direction sought with a large enough effect in the signal ratio, with a control signal flat, not every such curve was filed as active; the % refers to the signal ratio;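 further: 0% = DMSO basal wells and 100% = rosiglitazone at 2 µM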). Put shortly:
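Using GeneBLAzer HEK293 cells, response was quantified by CCF4 fluorescence and normalized between basal DMSO (0%) and rosiglitazone 2 uM (100%); curves yielded half-maximal stimulation concentration and efficacy.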

The nature of experiment [16]: S16 Schwann cell PMP22 intronic element firefly luciferase assay (AID 624032; active means well fitted curve in the direction sought with a large enough effect; an effect the other way counts as inactive or inconclusive; further: potency means the concentration at half of the fitted maximal effect; nearly all actives have a fitted effect of over 30% in size). Summed up: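 Rat S16 Schwann cells stably carrying firefly luciferase driven by a PMP22 intronic element, in 10% FBS, treated 24 h at 37 C. ONE-Glo luminescence normalized to PTC124 control and DMSO (0%); curves classed by r2, magnitude and activity.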
Experiment [17] can be described thus: qHTS assay for small molecule agonists of the antioxidant response element (ARE) signaling pathway (AID 651741; active means well fitted activation curve with a large enough effect in the signal ratio; the % refers to the signal ratio; further: potency means the concentration at half of the fitted maximal effect). Summed up:
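Stably integrated ARE-beta-lactamase reporter HepG2 cells; 16 h compound incubation, 37 C; LiveBLAzer FRET substrate 2 h at room temperature; fluorescence intensity.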

A short description of experiment [18]: qHTS assay for small molecule agonists of the antioxidant response element (ARE) signaling pathway measured by Nrf2-dependant transcriptional activity (AID 720636; active means well fitted curve in the direction sought with a large enough effect in the repeat runs; an effect the other way counts as inactive or inconclusive;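 further: HepG2 cells with an ARE-driven luciferase reporter; % of control where 0% means no effect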). Summed up:
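Nrf2-dependent transcription is measured in ARE-luc HepG2 cells: compound is applied for 16 hr at 37 C after a 6 hr attachment period, and luciferase activity is quantified by luminescence using ONE-Glo.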

The target in experiment [19] is Phospholipid hydroperoxide glutathione peroxidase GPX4 (Homo sapiens) (UniProt P36969). As to the kind of experiment: Primary qHTS Assay for Inhibitors of Recombinant Selenoprotein Glutathione Peroxidase 4 (GPX4) (AID 1845192; active means well fitted curve in the direction sought with a large enough effect; an effect the other way counts as inactive or inconclusive; further: nearly all actives have a fitted effect of over 65% in size). Put shortly:
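Steps: GPX4 plus compound, 30 min RT; add GR/GSH/NADPH master mix; start with cumene hydroperoxide; read 340/450 nm fluorescence at 0 and 15 min. Finals were 200 nM GPX4, 1 mM GSH, 0.5 mM CHP, 0.5 mM NADPH, 100 nM GR.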

Setting [20] is: activity change, negative = inhibition: at 57.1 µM (top of the series) unless noted, outcome: at 57.1 µM (top of the series) unless noted.

Chain of Peroxisome proliferator-activated receptor delta (Homo sapiens) (Q03181 whole entry, looked up): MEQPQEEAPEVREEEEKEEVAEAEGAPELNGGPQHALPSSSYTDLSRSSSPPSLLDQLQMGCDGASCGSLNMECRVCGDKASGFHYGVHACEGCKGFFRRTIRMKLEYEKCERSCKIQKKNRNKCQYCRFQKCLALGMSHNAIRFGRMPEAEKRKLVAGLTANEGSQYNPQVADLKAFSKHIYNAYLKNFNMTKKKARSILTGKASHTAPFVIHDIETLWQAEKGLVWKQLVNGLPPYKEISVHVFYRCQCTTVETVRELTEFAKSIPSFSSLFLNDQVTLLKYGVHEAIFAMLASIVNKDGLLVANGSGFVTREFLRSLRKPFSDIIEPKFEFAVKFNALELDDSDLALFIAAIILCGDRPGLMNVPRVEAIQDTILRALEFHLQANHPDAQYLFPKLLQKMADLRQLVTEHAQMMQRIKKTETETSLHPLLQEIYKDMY
Chain of Cytochrome P450 2D6 (Homo sapiens) (P10635 whole entry, looked up): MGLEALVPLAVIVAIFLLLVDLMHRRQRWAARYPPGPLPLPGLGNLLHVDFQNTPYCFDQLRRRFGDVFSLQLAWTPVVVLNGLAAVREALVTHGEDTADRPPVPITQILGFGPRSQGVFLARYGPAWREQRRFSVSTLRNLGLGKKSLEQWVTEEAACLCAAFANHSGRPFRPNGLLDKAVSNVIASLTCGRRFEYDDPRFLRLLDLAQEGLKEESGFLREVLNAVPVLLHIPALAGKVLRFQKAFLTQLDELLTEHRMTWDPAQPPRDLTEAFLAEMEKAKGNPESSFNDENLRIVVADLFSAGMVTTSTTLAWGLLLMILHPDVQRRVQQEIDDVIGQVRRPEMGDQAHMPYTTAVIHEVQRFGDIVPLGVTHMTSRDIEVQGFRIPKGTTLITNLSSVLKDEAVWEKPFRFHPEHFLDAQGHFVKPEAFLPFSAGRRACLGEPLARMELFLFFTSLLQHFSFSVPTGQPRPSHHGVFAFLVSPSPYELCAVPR
Chain of Glutathione peroxidase 1 (Homo sapiens) (P07203 whole entry, looked up): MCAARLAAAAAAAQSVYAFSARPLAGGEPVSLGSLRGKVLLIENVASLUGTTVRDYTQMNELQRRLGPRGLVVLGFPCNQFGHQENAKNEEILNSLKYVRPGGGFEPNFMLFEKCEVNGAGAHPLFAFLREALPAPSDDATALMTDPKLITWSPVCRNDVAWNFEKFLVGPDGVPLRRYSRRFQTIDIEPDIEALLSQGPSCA
Chain of Peroxisome proliferator-activated receptor gamma (Homo sapiens) (P37231 whole entry, looked up): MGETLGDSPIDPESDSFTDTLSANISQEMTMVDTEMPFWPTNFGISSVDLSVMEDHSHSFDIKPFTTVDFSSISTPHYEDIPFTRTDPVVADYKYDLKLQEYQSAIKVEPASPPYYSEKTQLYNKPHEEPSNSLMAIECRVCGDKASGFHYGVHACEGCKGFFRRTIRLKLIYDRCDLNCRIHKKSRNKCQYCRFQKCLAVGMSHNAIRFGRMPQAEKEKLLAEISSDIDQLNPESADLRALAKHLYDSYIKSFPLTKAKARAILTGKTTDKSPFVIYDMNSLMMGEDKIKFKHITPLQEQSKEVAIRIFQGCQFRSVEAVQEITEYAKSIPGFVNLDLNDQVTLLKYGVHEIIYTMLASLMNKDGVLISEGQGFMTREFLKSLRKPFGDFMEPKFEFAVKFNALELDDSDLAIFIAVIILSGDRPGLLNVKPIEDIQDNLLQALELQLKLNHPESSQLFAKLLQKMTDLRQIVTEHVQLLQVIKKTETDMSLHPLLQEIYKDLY
Chain of Cytochrome P450 2C9 (Homo sapiens) (P11712 whole entry, looked up): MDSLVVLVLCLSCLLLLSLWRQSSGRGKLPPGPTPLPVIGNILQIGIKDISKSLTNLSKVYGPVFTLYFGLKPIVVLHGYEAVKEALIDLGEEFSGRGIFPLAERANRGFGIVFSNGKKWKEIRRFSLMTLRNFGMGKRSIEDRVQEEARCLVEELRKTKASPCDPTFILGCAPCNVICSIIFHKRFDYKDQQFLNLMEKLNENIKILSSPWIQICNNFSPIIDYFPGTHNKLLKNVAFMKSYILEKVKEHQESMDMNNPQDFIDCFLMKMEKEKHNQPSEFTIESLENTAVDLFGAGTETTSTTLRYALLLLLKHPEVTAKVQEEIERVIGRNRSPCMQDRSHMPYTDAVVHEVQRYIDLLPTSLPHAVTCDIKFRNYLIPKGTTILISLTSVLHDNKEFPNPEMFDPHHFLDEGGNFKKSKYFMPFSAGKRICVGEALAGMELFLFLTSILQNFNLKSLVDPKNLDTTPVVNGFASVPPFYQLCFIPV
Chain of Phospholipid hydroperoxide glutathione peroxidase GPX4 (Homo sapiens) (P36969 whole entry, looked up): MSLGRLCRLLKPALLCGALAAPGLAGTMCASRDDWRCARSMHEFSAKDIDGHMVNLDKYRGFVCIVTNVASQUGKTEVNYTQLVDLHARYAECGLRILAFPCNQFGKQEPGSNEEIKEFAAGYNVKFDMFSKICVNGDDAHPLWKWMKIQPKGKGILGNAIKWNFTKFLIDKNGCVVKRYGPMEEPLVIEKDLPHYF
Chain of Ubiquitin carboxyl-terminal hydrolase 1 (Homo sapiens) (O94782 whole entry, looked up): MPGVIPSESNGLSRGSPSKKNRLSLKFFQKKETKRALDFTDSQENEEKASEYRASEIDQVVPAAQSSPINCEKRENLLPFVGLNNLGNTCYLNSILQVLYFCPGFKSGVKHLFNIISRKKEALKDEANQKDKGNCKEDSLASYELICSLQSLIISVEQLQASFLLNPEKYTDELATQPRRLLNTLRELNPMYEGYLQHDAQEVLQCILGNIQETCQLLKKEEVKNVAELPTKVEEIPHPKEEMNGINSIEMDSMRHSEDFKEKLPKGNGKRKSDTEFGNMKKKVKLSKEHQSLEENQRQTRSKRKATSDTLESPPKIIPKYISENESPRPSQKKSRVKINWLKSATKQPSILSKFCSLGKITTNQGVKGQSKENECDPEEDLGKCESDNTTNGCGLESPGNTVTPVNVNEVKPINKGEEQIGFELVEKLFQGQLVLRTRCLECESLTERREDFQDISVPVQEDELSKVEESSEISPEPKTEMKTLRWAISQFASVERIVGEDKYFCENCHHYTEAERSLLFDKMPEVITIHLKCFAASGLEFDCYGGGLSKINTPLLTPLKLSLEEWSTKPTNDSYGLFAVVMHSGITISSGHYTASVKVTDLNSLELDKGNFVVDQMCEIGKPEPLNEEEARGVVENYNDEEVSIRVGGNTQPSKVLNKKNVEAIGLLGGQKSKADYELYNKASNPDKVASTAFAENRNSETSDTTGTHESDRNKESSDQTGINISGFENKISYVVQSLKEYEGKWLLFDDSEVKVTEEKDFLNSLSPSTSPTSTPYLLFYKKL

On to `NCCS[As](SCCN)c1ccc(Nc2nc(N)nc(N)n2)cc1`, for which the Potency entry in experiment [1], in [2], in [3], in [4], in experiment [5] and in [6] was “inactive” each time. The Potency entry in experiment [8] is “inactive”. In experiment [7] (setting [20]), the activity change, negative = inhibition was -25.6%.

As to `CC(=O)O[C@H]1C[C@@H]2CC[C@@H]3[C@H](CC[C@@]4(C)[C@H]3C[C@H](N3CC[N+](C)(C)CC3)[C@@H]4OC(C)=O)[C@@]2(C)C[C@@H]1N1CC[N+](C)(C)CC1`, the Potency result in [1], in experiment [2] and in [3] was “inactive” throughout.

As for `CN(C)C(=O)c1cc2cnc(Nc3ccc(N4CCNCC4)cn3)nc2n1C1CCCC1`, the Potency entry in experiment [1], in [2], in [3], in [9], in experiment [6] and in experiment [10] was “inactive” in each case. In addition, the activity change, negative = inhibition is -19.2% in experiment [7] (at 27.1 µM (top of the series)) and -45.9% in [7] (at 57.1 µM (top of the series)).

Turning to `COc1cc(CNC(=O)CCCC/C=C/C(C)C)ccc1O`, the activity change, negative = inhibition was -5.1% (inactive) and 0.692% (inactive) in experiment [11] (at 57.5 µM (top of the series)); -28.1% and -35.9% in experiment [7] (setting [20]). In addition, the max response in [11] (measured here: cell count channel max response) was -0.801% and 21.3%; in [11] (measured here: lipid channel max response), -2.34% and 21.8%. The Potency result in [12], in [1], in experiment [2], in experiment [3] and in [6] was “inactive” in each case. In experiment [13], the activation was -2.84% (inactive) and 4.77% (inactive). The compound was classed as inactive in experiment [14], in experiment [15] and in experiment [18]. For the same compound, the Potency was 9.07 µM (active) in [16] and 42.2 µM (active) in experiment [17].

Turning to `CC[C@H](C)[C@@H]([C@@H](CC(=O)N1CCC[C@H]1[C@H](OC)[C@@H](C)C(=O)NCCc1ccccc1)OC)N(C)C(=O)[C@@H](NC(=O)[C@H](C(C)C)N(C)C)C(C)C`, the Potency result in experiment [1] was “inactive”.

In the case of `CCCOc1ccc2nc(NC(=O)OC)sc2c1`, the Potency entry in experiment [1] and in experiment [2] was “inactive” each time.

Turning to `C[C@@]12CCCCC[C@@H](Cc3ccc(O)cc31)[C@H]2N`, the Potency result in experiment [1], in [2], in experiment [3], in experiment [8] and in [19] was “inactive” in each case. Besides, the Potency in [4] was 16.9 µM (active).
